# KB-3-1 cytotox – KB-3-1 parental cell cytotoxicity. KB-3-1 viability, CellTiter-Glo ATP luminescence, 72 h. Potency, µM (highest dose often 46.1 µM), most hits filed as cytotoxic. hit rate 1.4% among 400,000. AID 1347075; note: % is set by controls: 0 for no effect and ±100 for the full control effect; nearly all actives have a fitted effect of over 60% in size
#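 KB-3-1 parental drug-naive adenocarcinoma cells in DMEM/10% FBS, incubated 72 h at 37 C with pin-transferred compounds across a concentration series. Viability by CellTiter-Glo luminescence; concentration-response curves fitted after normalization.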
# SW480 rerep – DNA re-replication induction in SW480 cells; SW480 DNA re-replication, Hoechst DNA content imaging, 48 h; Potency, µM (top dose mostly 46.1 µM), for inactives: at the highest dose re-replication activation, hits mostly activators; hit rate 1.8% among 340,000; AID 624297; note: % of control where 0% means no effect; nearly all actives have a fitted effect of over 55% in size
#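 Image-based read-out: total Hoechst fluorescence of nuclei (405 nm excitation, 500-530 nm emission), with hits raising the fraction of high-intensity nuclei. SW480 colon cells incubated 48 hr with compounds at 37 C.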
# KB-V1 cytotox – kills drug-selected multidrug resistant KB-V1 cells; hit rate 3.4% among 400,000; Potency, µM (titrated, usually from 46.1 µM), usual class: cytotoxic; KB-V1 MDR cells viability, CellTiter-Glo, 72 h; AID 1347076; note: % is set by controls: 0 for no effect and ±100 for the full control effect; nearly all actives have a fitted effect of over 60% in size
#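 Compound-treated KB-V1 multidrug-resistant cells, 72 h, 37 degrees C; viability by CellTiter-Glo. Fitted qHTS curves give the values.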
# MCF10A rereplic – induces DNA re-replication in MCF 10a normal breast cells; hit rate 2.9% among 350,000; MCF 10A DNA re-replication, Hoechst nuclear intensity, 48 h; Potency, µM (top dose mostly 46.1 µM), inactives show at the top dose activity, positive = re-replication, most hits filed as activators; note: % of control where 0% means no effect; nearly all actives have a fitted effect of over 50% in size
# ELG1 repair inh – blocks ELG1-dependent DNA repair in HEK293T cells. HEK293T ELG1-luciferase reporter, luminescence, 16 h; DNA damage induced by 5-fluorouridine. Potency, µM (highest dose often 46.1 µM), inactives show at the top dose activity change, negative = inhibition, most hits filed as inhibitors. hit rate 2.3% among 330,000. AID 504467; note: % is set by controls: 0 for no effect and ±100 for the full control effect; nearly all actives have a fitted effect of over 55% in size
#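 Cells (2,000 per well) received 5-fluorouridine plus test compound or DMSO and were incubated 16 hr at 37 °C, 5% CO2. Luciferase activity was read by luminescence 30 min after ONE-Glo addition; signal suppression marked inhibition of damage-induced ELG1 function.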
# Active calls of the source: *; i = inactive; ? = inconclusive; / = no result shown; [ ] = another dose, or the depositor's remark. Compounds with a hit are over-represented: about 8.1% of the library has one in this group of screens. Calls come from the whole dose curve; as a rule, active = well fitted curve in the direction sought with a large enough effect; inconclusive = small, poorly fitted or top-dose-only effect, or another doubt; inactive = no such curve, though single readings can be large; an effect the other way counts as inactive or inconclusive. Potency is the fitted concentration of half-maximal effect.
SMILES,KB-3-1 cytotox,SW480 rerep,KB-V1 cytotox,MCF10A rereplic,ELG1 repair inh
CC(=O)Nc1ccc(S(=O)(=O)N2CCN(Cc3ccccc3[N+](=O)[O-])CC2)cc1,i,7.0%,?,-0.2%,9.2µM*
Cc1ccccc1Cn1ccc(NC(=O)c2cnn3c(C(F)(F)F)cc(-c4ccco4)nc23)n1,i,-4.9%,i,?,7.94µM*
N#C/C(=C\C=C\c1ccccc1)C(=O)N1CCCC1,i,-4.5%,i,16.8%,?
Nc1c(Cl)ncnc1NCCc1ccc(O)cc1,?,?,?,1.2%,10.3µM*
CCC(C)(C)n1nnnc1C(c1cc2cccc(C)c2[nH]c1=O)N1CCCC1 (stereo unspecified),?,14.5%,?,19.1%,-26.7%
Cc1cc(S(=O)(=O)N2CCCC2)ccc1OCC(=O)NCc1ccccn1,i,-5.6%,?,-12.1%,-3.2%
CC(=O)c1ccc(Oc2ncnc(N)c2[N+](=O)[O-])cc1,?,-0.7%,?,4.11µM*,13.4%
COc1ccc(-n2cc(CNC3CCN(C)CC3)c(-c3cccc(F)c3)n2)cc1,?,-1.9%[1.84 µM],i,20.6µM*,0.1%
O=C1CN(C(=O)COC(=O)CNC(=O)c2ccccc2)c2ccccc2N1,i,-3.9%,i,6.2%,8.4%
Cc1c(O)ccc2c(CN(C)Cc3ccccc3)cc(=O)oc12,i,18.4µM*,i,-36.0%,13µM*
C=CCN1CC(=O)N2C(c3ccccc3)c3[nH]c4ccccc4c3C[C@H]2C1=O (stereo partly specified),6.51µM*,?,i,4.0%,1.1%
Cc1ccccc1Nc1nnc(SCc2nc3ccccc3c(=O)[nH]2)s1,/,/,/,/,0.1%
CC1=C(C(=O)Nc2nc3ccccc3s2)C(c2ccco2)C(C#N)=C(SCC(=O)NC2CCCCC2)N1 (stereo unspecified),i,18.4µM*,i,14.6µM*,?
CCOC(=O)c1cc(C#N)c(N2CCOCC2)nc1-c1ccccc1,i,?,i,22.7%[9.22 µM],?
COc1ccc(CNC(=O)CCc2nc3cccnc3n2Cc2ccc(OC)cc2)cc1,i,/,i,/,/
O=C(NCc1cccs1)C1CCN(c2ccc(S(=O)(=O)N3CCOCC3)cc2Cl)CC1,2.31µM*,1.3µM*,3.66µM*,6.51µM*,18.4µM*
CCCCCCOc1ccc(NC(=O)CC2C(=O)N(CC)C(=S)N2Cc2ccco2)cc1 (stereo unspecified),?,?,i,18.4µM*,?
Cn1nc(SCc2ccccc2)c(=O)n(C(c2ccccc2)c2ccccc2)c1=O,?,1.4%,20.6µM*,0.7%,/
O=C(Nc1ccccc1)C1C2/C=C\CCCCC21 (stereo unspecified),i,-66.2%,i,9.1%,?
CCCN1C(=O)c2[nH]nc(-c3ccccc3O)c2C1c1ccc(OCc2ccccc2)c(OC)c1 (stereo unspecified),20.6µM*,/,?,/,/
CCOc1ccc(NC(=O)C(=O)NCC(c2cccnc2)N2CCc3ccccc32)cc1 (stereo unspecified),?,/,18.4µM*,/,/
COc1cccc(OC)c1C(=O)OCC(=O)NCc1ccco1,i,-17.5%,i,10.3%,4.6%
O=C(CN1C(=O)NC2(CCCCC2)C1=O)N1CCN(S(=O)(=O)c2ccccc2)CC1,i,-2.7%,i,?,-14.6%
Oc1ccc(C=Nc2ccc(N3CCOCC3)cc2)c(O)c1,i,?,?,?,-11.0%
Cn1c(NCc2ccco2)nc2c1c(=O)n(Cc1ccc(Br)cc1)c(=O)n2C,i,1.4%,i,-6.4%,18.4µM*
SMILES,KB-3-1 cytotox,SW480 rerep,KB-V1 cytotox,MCF10A rereplic,ELG1 repair inh
COc1cccc(/C=N/NC(=O)c2cc3c(OC)c(OC)ccc3[nH]2)c1OC,9.2µM*,23.1µM*,i,?,?
Nc1nc(-c2cc(O)ccc2[N+](=O)[O-])cc(-c2ccccc2)c1[N+](=O)[O-],i,23.1µM*,i,1.84µM*,-7.2%
COc1ccc(NC(=S)N/N=C2\CC(C)(C)Oc3ccc(O)cc32)cc1,i,-6.9%,i,26.9%,-4.6%
CCc1ccc(-c2csc(NC(=O)C3CCCO3)c2C(=O)OC(C)C)cc1 (stereo unspecified),i,?,i,25.9µM*,-2.6%
Cc1cc2ccccc2n2c(SCC(=O)Nc3ccc(S(=O)(=O)N4CCC(C)CC4)cc3)nnc12,i,?,i,-0.9%,25.9µM*
O=C(CSc1nnc(-c2ccccc2)n1-c1ccc(Cl)cc1)N/N=C/c1ccco1,i,-7.4%,16.4µM*,0.6%,-7.0%
C[n+]1c(-c2ccccc2)cc2c(=Cc3ccccc3)c3ccccc3n21,?,?,?,20.6µM*,/
O=c1c2ccccc2nc(/C=C/c2ccccc2)n1CCCO,i,?,?,3.0%,-28.2%
CCCSCCCNC(=O)C1CCCN(C(=O)c2cnn(-c3ccccc3)c2-n2cccc2)C1 (stereo unspecified),i,/,i,/,/
O=S(=O)(Nc1ccccn1)c1ccc(Cl)c2ccccc12,i,1.7%,i,5.9%,1.4%
Brc1cccc(-c2nnc(-c3ccccc3)o2)c1,i,-1.1%,i,9.2%,?
Cc1ccc(NC(=O)c2cc(S(=O)(=O)N3CCCCC3)cs2)cc1,?,0.3%,14.6µM*,?,?
O=C(CCCN1C(=O)CCC1=O)Nc1ccc(Br)cc1F,i,-9.5%,?,-10.2%,11.8%
COc1cc(C(=O)NCc2ccncc2)cc(OC)c1OC,i,17.3%,i,-3.0%,?
COc1ccc(NS(=O)(=O)c2ccc3ccccc3c2)c2ncccc12,?,14.6µM*,i,?,-15.0%
COc1ccc2cc3c(N)nn(C(=O)c4cccc(F)c4)c3nc2c1,i,?,i,4.5%,0.0%
Cc1ccc(C(=O)/C=C/c2ccc(Br)cc2)o1,i,18.4µM*,i,7.31µM*,?
CCOC(=O)c1ccc(NC(=O)N2CCN(c3ccccn3)CC2)cc1,i,2.3%,16.4µM*,-0.4%,?
CC(C)OC(=O)C1=C(N)N2C(=O)CSC2=C(C(=O)OC(C)C)C1,i,-0.5%,i,17.3%,0.4%
COc1ccc(-c2nnc3n2CCCCC3)cc1OC,i,?,i,-6.0%,0.7%
COc1cc(/C=N/Nc2nc(=O)[nH]nc2C)ccc1O,i,14.6µM*,i,?,-20.1%
Cn1nc(C(F)(F)F)c(-c2ccc(F)cc2)c1NC(=O)c1ccco1,i,-3.7%,i,-1.7%,-20.1%
CCN1CCN(S(=O)(=O)c2ccc(Cl)c(C(=O)NCCc3ccccc3)c2)CC1,i,14.6µM*,i,4.8%,?

# High-throughput results as filed in PubChem.
